Here are results for 9 molecules from PubChem BioAssay (NCATS).

Assay [1] can be described thus: Primary qHTS for Huh7 cytotoxicity: counterscreen for inhibitors of MERS-S pseudotyped particle cell entry (AID 1479147). Note: % is set by controls: 0 for no effect and ±100 for the full control effect. The following applies: outcome: dose series up to 57.1 µM unless noted. (qHTS replaces the single test concentration by a dilution series.)
A short description of assay [2]: Primary qHTS for inhibitors of MERS-S pseudo-typed particle cell entry (AID 1479149). For activity change, negative = inhibition: % is set by controls: 0 for no effect and ±100 for the full control effect. Note: nearly all actives have a fitted effect of over 60% in size. The following applies: outcome: dose series up to 57.1 µM unless noted.
Assay [3] in a line: Primary qHTS for Vero E6 cytotoxicity: counterscreen for inhibitors of SARS-S pseudo-typed particle cell entry (AID 1479150). The note with it: outcome: dose series up to 57.1 µM unless noted.
Assay [4] in a line: Cytotoxicity counterscreen for inhibitors of SARS-CoV-2 cell entry (AID 1645845). Note: nearly all actives have a fitted effect of over 50% in size. The note with it: outcome: dose series up to 57.1 µM unless noted. In a few lines: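 Counterscreen run in the same HEK293-ACE2 line as the pseudotyped-particle entry assay, without particles. Viability after 48 h at 37 C was read as ATP luminescence, scaled between cell-containing and cell-free wells.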
(In general: The purpose of a counterscreen is to sort out artefacts and off-target activity.)

The nature of assay [5]: qHTS Assay for Identifying Gametocytocidal Compounds (AID 743244; active = well fitted curve in the direction sought with a large enough effect; an effect the other way counts as inactive or inconclusive; note: potency is the fitted concentration of half-maximal effect). The note with it: P. falciparum 3D7 stage III-V gametocytes, alamarBlue, 72 h. Summed up:
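Viability read-out was resazurin reduction (alamarBlue, 24 h) measured at Ex 525/Em 598 nm. Beforehand, late-stage (III-V) 3D7 P. falciparum gametocytes at 20,000 cells/well were incubated with compound 72 h at 37C under 5% CO2.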

A short description of assay [6]: Primary qHTS for inhibitors of SARS-S pseudo-typed particle cell entry (AID 1479145). Note: nearly all actives have a fitted effect of over 45% in size. Note: potency is the fitted concentration of half-maximal effect. The note with it: outcome: dose series up to 57.1 µM unless noted.
The nature of assay [7]: Confirmatory qHTS to identify inhibitors of SARS-CoV-2 cell entry (AID 1645844). Note: potency is the fitted concentration of half-maximal effect; nearly all actives have a fitted effect of over 45% in size. In a few lines:
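HEK293-ACE2, overnight seeding; cpd 1 h, 37C/5% CO2; + SARS-CoV-2-S MLV PP (Wuhan-Hu-1, ΔC19); 48 h; Bright-Glo luminescence. Data normalised to S PP and bald PP wells.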

The nature of assay [8]: Primary qHTS to identify inhibitors of SARS-CoV-2 cell entry (AID 1645846). Note: nearly all actives have a fitted effect of over 45% in size. Note: potency is the fitted concentration of half-maximal effect. The following applies: SARS-CoV-2 pseudovirus cell entry assay, luminescence; activity change, negative = inhibition: at 57.1 µM (top of the series) unless noted. Summed up: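 Using luciferase-reporting pseudoviruses carrying Wuhan-Hu-1 spike, the screen tracks entry into stably ACE2-expressing cells over 48 hr. Activity is expressed relative to spike particles versus particles lacking any fusion protein.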

Assay [9] is described as follows: VSVG counterscreen qHTS to identify inhibitors of SARS-CoV-2 cell entry (AID 1645847). Note: potency is the fitted concentration of half-maximal effect; nearly all actives have a fitted effect of over 65% in size. In a few lines:
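Entry of VSV-G pseudotyped particles into human ACE2-expressing HEK293 cells was measured by luciferase luminescence 48 h after infection, with compound added 1 h beforehand.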

The nature of assay [10]: Confirmation and Secondary Assay for Modulators of Hemoglobin Beta Chain Splicing at IVS2 654 locus (AID 910; active = well fitted curve in the direction sought with a large enough effect; an effect the other way counts as inactive or inconclusive;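 note: HeLa cells stably carrying EGFP split by mutant beta-globin IVS2-654 intron; % of control where 0% means no effect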). In a few lines: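 HeLa cells stably expressing EGFP interrupted by β-globin IVS2-654 intron, seeded overnight in Opti-MEM/2% FCS, then treated 2 days at 37 °C. Restored splicing read as total peak GFP intensity per well by laser scanning cytometry (488 nm excitation, 500–520 nm emission); 500 nM antisense PNA as control.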

Assay [11] is described as follows: Confirmation and Secondary Assay for Modulators of Hemoglobin Beta Chain Splicing at IVS2 705 locus (AID 930; active = well fitted curve in the direction sought with a large enough effect; an effect the other way counts as inactive or inconclusive;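 note: HeLa cells stably expressing the EGFP-705 splicing reporter; GFP fluorescence per well restored by corrected splicing of the IVS2-705 intron in EGFP; % of control where 0% means no effect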). Summed up:
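Fluorescence gain (488 nm laser, 500-520 nm PMT) reflects restored correct splicing of a mutant IVS2-705 intron inside EGFP in stably transfected HeLa cells after 2-day compound treatment.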

Assay [12] is described as follows: qHTS Assay for Lipid Storage Modulators (AID 1519). For activity change, negative = inhibition: % is set by controls: 0 for no effect and ±100 for the full control effect. The following applies: Drosophila S3 cells, BODIPY lipid droplet/cell ratio, laser cytometry, cells loaded with oleic acid. In a few lines:
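Cells seeded at 5,000 per well were treated with compounds over a concentration series and loaded with oleic acid (400 uM, as added). Lipid droplet fluorescence (488 nm excitation, 500-530 nm channel) was read by laser-scanning cytometry and normalized to 20 uM Triacsin C.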

In assay [13] the target is Ubiquitin carboxyl-terminal hydrolase 1 (Homo sapiens) (UniProt O94782). Kind of assay: Inhibitors of USP1/UAF1: Pilot qHTS (AID 504865; active = well fitted curve in the direction sought with a large enough effect; an effect the other way counts as inactive or inconclusive;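 note: rhodamine fluorescence freed from ubiquitin-rhodamine substrate followed over time; top concentration of the series differs between compounds; % is set by controls: 0 for no effect and ±100 for the full control effect; nearly all actives have a fitted effect of over 35% in size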). Summed up:
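Enzyme-free wells gave the negative control, while test wells held 1nM USP1/UAF1 preincubated with compound for 15 min at room temperature. Ub-Rho at 150nM final started the reaction, and fluorescence at 480/540 nm was recorded kinetically.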

Assay [14] concerns the target Glutathione peroxidase 1 (Homo sapiens) (UniProt P07203). In words: Primary qHTS Assay for Inhibitors of Recombinant Selenoprotein Glutathione Peroxidase 1 (GPX1) (AID 1845191; active = well fitted curve in the direction sought with a large enough effect; an effect the other way counts as inactive or inconclusive; note: nearly all actives have a fitted effect of over 65% in size). In a few lines: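 GR-coupled readout: NADPH consumption tracked by fluorescence, ex 340/em 450 nm, at t=0 and after 15 min at RT. Final mix 10 nM GPX1, 1 mM GSH, 0.5 mM CHP, 0.5 mM NADPH, 100 nM GR, 0.01% BSA, following 30 min enzyme–compound preincubation.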

For assay [15], the target named is Phospholipid hydroperoxide glutathione peroxidase GPX4 (Homo sapiens) (UniProt P36969). In words: Primary qHTS Assay for Inhibitors of Recombinant Selenoprotein Glutathione Peroxidase 4 (GPX4) (AID 1845192; active = well fitted curve in the direction sought with a large enough effect; an effect the other way counts as inactive or inconclusive; note: nearly all actives have a fitted effect of over 65% in size). Summed up:
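Steps: GPX4 plus compound, 30 min RT; add GR/GSH/NADPH master mix; start with cumene hydroperoxide; read 340/450 nm fluorescence at 0 and 15 min. Finals were 200 nM GPX4, 1 mM GSH, 0.5 mM CHP, 0.5 mM NADPH, 100 nM GR.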

Inconclusive results are not listed. Calls of active or inactive are those of the source. Unless noted, calls come from the whole dose curve.

Phospholipid hydroperoxide glutathione peroxidase GPX4 (Homo sapiens), sequence (P36969 whole entry, looked up): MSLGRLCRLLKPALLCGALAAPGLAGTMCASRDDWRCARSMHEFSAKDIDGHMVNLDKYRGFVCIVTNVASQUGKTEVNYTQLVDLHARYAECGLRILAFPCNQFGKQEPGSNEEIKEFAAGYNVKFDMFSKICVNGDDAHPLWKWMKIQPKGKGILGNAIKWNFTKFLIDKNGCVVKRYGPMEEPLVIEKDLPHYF
Glutathione peroxidase 1 (Homo sapiens), sequence (P07203 whole entry, looked up): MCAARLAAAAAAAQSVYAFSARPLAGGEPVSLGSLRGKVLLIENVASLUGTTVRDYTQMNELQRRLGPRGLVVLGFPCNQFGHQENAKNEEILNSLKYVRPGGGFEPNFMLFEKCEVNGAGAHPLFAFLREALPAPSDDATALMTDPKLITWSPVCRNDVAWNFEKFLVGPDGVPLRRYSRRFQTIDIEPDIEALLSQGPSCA
Ubiquitin carboxyl-terminal hydrolase 1 (Homo sapiens), sequence (O94782 whole entry, looked up): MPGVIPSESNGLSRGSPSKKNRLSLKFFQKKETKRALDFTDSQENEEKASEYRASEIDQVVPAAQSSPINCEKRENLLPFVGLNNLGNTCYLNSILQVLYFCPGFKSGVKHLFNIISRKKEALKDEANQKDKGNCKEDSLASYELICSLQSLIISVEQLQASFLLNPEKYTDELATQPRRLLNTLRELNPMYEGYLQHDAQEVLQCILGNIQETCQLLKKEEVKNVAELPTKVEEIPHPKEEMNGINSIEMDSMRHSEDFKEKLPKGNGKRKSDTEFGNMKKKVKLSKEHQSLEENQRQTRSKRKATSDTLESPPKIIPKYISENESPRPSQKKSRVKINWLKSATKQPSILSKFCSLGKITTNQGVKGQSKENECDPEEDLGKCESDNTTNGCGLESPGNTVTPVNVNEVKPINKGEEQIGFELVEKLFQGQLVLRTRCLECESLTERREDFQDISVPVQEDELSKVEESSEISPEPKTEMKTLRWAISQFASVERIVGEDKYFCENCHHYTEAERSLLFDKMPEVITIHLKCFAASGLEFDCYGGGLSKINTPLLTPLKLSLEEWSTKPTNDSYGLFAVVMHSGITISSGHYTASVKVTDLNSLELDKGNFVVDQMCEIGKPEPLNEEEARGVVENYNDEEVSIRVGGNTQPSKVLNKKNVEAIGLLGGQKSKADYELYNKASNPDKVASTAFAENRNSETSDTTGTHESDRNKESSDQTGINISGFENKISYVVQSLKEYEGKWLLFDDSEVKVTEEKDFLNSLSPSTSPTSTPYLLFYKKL

For `C[N+]1(C)CCN(CC(O)(c2ccccc2)C2CCCCC2)CC1` (stereo not drawn), the Potency result in [1], in assay [2], in assay [3] and in assay [4] was “inactive” in each case.
In the case of `CO[C@H](C(=O)[C@@H](O)[C@@H](C)O)C1Cc2cc3cc(O[C@H]4C[C@@H](O[C@H]5C[C@@H](O)[C@H](O)[C@@H](C)O5)[C@@H](O)[C@@H](C)O4)c(C)c(O)c3c(O)c2C(=O)[C@H]1O[C@H]1C[C@@H](O[C@H]2C[C@@H](O[C@H]3C[C@](C)(O)[C@H](O)[C@@H](C)O3)[C@H](O)[C@@H](C)O2)[C@H](O)[C@@H](C)O1` (stereo partly drawn), the Potency in [5] was 833 nM (active); in assay [6], 3550 nM (active); in assay [7], 171 nM (active); in assay [9], 152 nM (active). Also, the Potency result in assay [4] is “inactive”. For the same molecule, in assay [8], the activity change, negative = inhibition is -92.7%.
Take `COc1ccc(CNc2nc(N3CCC[C@H]3CO)ncc2C(=O)NCc2ncccn2)cc1Cl`: the Potency entry in assay [1], in [2] and in [3] was “inactive” each time.
Consider `C=CC(=O)N1CCCC(n2nc(-c3ccc(Oc4ccccc4)cc3)c3c(N)ncnc32)C1` (stereo not drawn), for which the Potency entry in [1], in assay [2] and in assay [3] was “inactive” each time.
Turning to `CCCCCCCCC=CCCCCCCCC(=O)NCCOC(=O)CC(C(=O)O)S(=O)(=O)O` (stereo not drawn), the Potency result in assay [6] and in [3] was “inactive” each time.
In the case of `Nc1nc(NC2CC2)c2ncn([C@H]3C=C[C@@H](CO)C3)c2n1`, the Potency result in assay [6], in [2] and in assay [8] was “inactive” in each case.
As for `O=[N+]([O-])c1ccc(Oc2ccc(N=C=S)cc2)cc1`, the Potency entry in assay [1] was “inactive”.
In the case of `CNC(C)C(O)c1ccccc1` (stereo not drawn), the Potency result in [10], in [11], in [13], in [1], in [2] and in [3] was “inactive” each time. Also, the Potency result in assay [4], in assay [14] and in [15] was “inactive” each time. Also, the activity change, negative = inhibition in assay [12] (at 57.5 µM (top of the series)) is 8.05% (inactive); in assay [8], -30.3%. Also, the max response in assay [12] (measured here: cell count channel max response) is 10.2%; in [12] (measured here: lipid channel max response), 21.8%.
For `CO[C@H]1C[C@@H]2CC[C@@H](C)[C@@](O)(O2)C(=O)C(=O)N2CCCC[C@H]2C(=O)O[C@H]([C@@H](C)C[C@@H]2CC[C@@H](O)[C@H](OC)C2)CC(=O)[C@H](C)/C=C(\C)[C@@H](O)[C@@H](OC)C(=O)[C@H](C)C[C@H](C)/C=C/C=C/C=C/1C`, the Potency result in assay [6] and in assay [3] was “inactive” in each case. In assay [8], the Potency is 20000 nM (active).
